According to PubChem BioAssay:
The source made the active and inactive calls.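 The calls were made as follows, unless noted: active = inhibition above 20% together with a positive visual image hit; inconclusive = visual image hit but inhibition not above 20%; inactive = no visual image hit.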

Columns and labels:
[1] = inhibitors of TNFa-induced NFkB p65 translocation, primary screen, imaging, HUVEC, MLSMR starter and 10KST1 sets (AID 438); conditions: HUVEC TNFa-induced p65 nuclear translocation; cell count: measured here: nuclei count (cytotoxicity indicator), at 2.08 µM; inhibition: at 2 µM, stronger effect = higher value, 0% TNFa-plus-vehicle, 100% no-TNFa wells;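 also: compound added about 3h40 before a 20 min TNFalpha stimulation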;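 as to inhibition: signal is the nuclear over cytoplasmic p65 intensity ratio per well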
[2] = reduction of polyQ htt aggregates in cells – imaging, exon1htt(103Q)mCFP cells, high-content imaging, primary screen (AID 483;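 active = visual image review flags a hit and inhibition of aggregation exceeds 20%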;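 also: compound exposure lasted 3 days before fixation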;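 as to nuclei count: percent of the per-plate median nuclei count of sample wells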); conditions: exon1htt(103Q)mCFP cell line, aggregate imaging, at 2 µM; inhibition of aggregation: stronger effect = higher value; nuclei count: measured here: cell count, toxicity
[3] = endothelial E-selectin expression blockers – imaging, HUVEC, immunofluorescence, MLSMR starter and 10KST1 sets, primary screen (AID 487;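 active = visually confirmed hit in the image check and inhibition above 20%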;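 as to inhibition: signal is fraction of cell area covered by stained E-selectin grains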;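 as to nuclei count: 100% = median nuclei count of all wells on the same plate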); conditions: HUVEC TNFalpha-induced E-selectin immunofluorescence imaging, at 2 µM; inhibition: stronger effect = higher value; nuclei count: measured here: cell number, toxicity
[4] = biological target: Voltage-gated potassium channel subunit beta-2 (Rattus norvegicus) (UniProt P62483); assay: inhibitors of rat Kvbeta2 reductase activity – biochemical, NADPH fluorescence, primary screen (AID 622;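 active = fluorescence slope higher than the sample average by over 3 SD, cut at about -0.22 in these data, passing the limit was not always enough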;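 also: slope of raw intensity against log time taken from 70 to 1610 s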); conditions: recombinant KvBeta, 4-cyanobenzaldehyde reduction, at 10 µM, stronger effect = higher value
Chain of Voltage-gated potassium channel subunit beta-2 (Rattus norvegicus) (P62483 whole entry, looked up): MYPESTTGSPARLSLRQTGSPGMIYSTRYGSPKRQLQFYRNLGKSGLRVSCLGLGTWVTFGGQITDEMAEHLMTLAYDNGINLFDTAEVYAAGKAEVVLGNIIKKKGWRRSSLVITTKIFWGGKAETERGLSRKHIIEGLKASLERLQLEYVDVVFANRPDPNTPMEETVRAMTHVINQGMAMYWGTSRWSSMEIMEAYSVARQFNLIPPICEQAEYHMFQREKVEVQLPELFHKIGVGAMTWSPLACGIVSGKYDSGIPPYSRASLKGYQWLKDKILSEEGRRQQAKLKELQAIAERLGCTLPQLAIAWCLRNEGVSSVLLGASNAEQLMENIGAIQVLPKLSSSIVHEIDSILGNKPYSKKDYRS

[5] = biological target: Voltage-gated potassium channel subunit beta-2 (Rattus norvegicus) (UniProt P62483); assay: enhancers of rat Kvbeta2 NADPH turnover – biochemical, NADPH fluorescence, primary screen (AID 623;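 active = NADPH fluorescence slope more negative than the mean of all samples by about 3 SD, 99.7% confidence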;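 also: fluorescence intensity change per second fitted from 20 to 320 s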); conditions: Recombinant KvBeta, NADPH fluorescence decrease slope, 10 min; at 10 µM; stronger effect = lower value
[6] = biological target: Alpha-2C adrenergic receptor (Homo sapiens) (UniProt P18825); assay: compounds altering alpha2C-coupled GIRK flux – cell-based, HEK293 alpha2C/GIRK1/2, thallium flux, primary screen (AID 624;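 active = fluorescence slope after compound addition differing from the mean of all screened samples at 99.7% confidence, in either direction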;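 also: slope of fluorescence ratio to pre-addition baseline per second over 15 to 24 s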); conditions: thallium flux BTC fluorescence, at 10 µM, actives lie on both sides
Chain of Alpha-2C adrenergic receptor (Homo sapiens) (P18825 whole entry, looked up): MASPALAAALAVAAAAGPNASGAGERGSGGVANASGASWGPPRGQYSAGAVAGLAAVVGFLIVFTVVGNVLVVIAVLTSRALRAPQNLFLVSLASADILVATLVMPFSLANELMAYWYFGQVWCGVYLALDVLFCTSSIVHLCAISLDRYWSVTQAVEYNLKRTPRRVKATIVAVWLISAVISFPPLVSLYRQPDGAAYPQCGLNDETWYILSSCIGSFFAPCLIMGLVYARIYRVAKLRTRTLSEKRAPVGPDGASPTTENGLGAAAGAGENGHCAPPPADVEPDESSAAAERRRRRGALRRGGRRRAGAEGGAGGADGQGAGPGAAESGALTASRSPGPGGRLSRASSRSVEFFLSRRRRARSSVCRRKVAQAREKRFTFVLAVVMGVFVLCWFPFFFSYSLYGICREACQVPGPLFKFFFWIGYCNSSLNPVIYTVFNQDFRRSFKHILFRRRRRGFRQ

[7] = blockers of RIG-like receptor reporter activation – cell-based, Sendai virus stimulus, luciferase, 10K MLSCN set, TLR/RLR signaling modifier project, primary screen (AID 602276;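 active = inhibition at or above 50% at 10 µM; inactive = inhibition below 50%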;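 also: firefly luciferase from ISG56 promoter only with Renilla not read in this screen; 0% = Sendai virus plus DMSO and 100% = medium plus DMSO without virus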); conditions: HEK293 RL24 IRF3 luciferase reporter, at 10 µM, stronger effect = higher value
[8] = TLR3 IRF3 reporter activation blockers – cell-based, poly I:C stimulus, luciferase, 10K MLSCN set, primary screen (AID 602277;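 active = inhibition of the reporter signal at or above 50%; inactive = inhibition below 50%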); conditions: HEK293-TLR3 RL24 IRF3 luciferase reporter, at 10 µM, stronger effect = higher value

| SMILES | cell count [1] | inhibition [1] | inhibition of aggregation [2] | nuclei count [2] | inhibition [3] | nuclei count [3] | fluorescence slope [4] | NADPH fluorescence slope [5] | slope [6] | inhibition [7] | inhibition [8] |
| --- | --- | --- | --- | --- | --- | --- | --- | --- | --- | --- | --- |
| O=C(Nc1ccccc1C(=O)N1CCOCC1)c1cccc(S(=O)(=O)N2CCCC2)c1 | 440 | -5.3% (inactive) | 0.3% (inactive) | 92.3% | -138% (inactive) | 118% | -0.455 (inactive) | 4.9e-06 (inactive) | 0.00695 (inactive) | 2.51% (inactive) | 22.9% (inactive) |
| COC(=O)c1ccc(COc2ccc(C3C4=C(CCCC4=O)Nc4onc(C)c43)cc2)cc1 (centres undefined) | 303 | -4.7% (inactive) | -8.3% (inactive) | 112% | -68.7% (inactive) | 118% | -0.479 (inactive) | -1.7e-05 (inactive) | 0.00693 (inactive) | -12.9% (inactive) | -23% (inactive) |
| Cc1cc(=O)oc2cc(OCC(=O)OCC(=O)N3CCc4ccccc43)ccc12 | 358 | 4.7% (inactive) | -5% (inactive) | 88.9% | -44.9% (inactive) | 103% | -0.331 (inactive) | -5.7e-05 (inactive) | 0.00553 (inactive) | 11% (inactive) | 16.2% (inactive) |
| CON(C)c1nc(Oc2ccc(=O)[nH]n2)nc(N(C)C)n1 | 678 | -6.2% (inactive) | -9.5% (inactive) | 85.9% | -48.5% (inactive) | 101% | -0.351 (inactive) | 1.4e-05 (inactive) | 0.00477 (inactive) | 16.3% (inactive) | 19.3% (inactive) |
| Nc1c(N2CCCCC2)c(=O)[nH]c(=O)n1-c1ccccc1 | 751 | 2.4% (inactive) | 3% (inactive) | 106% | -0.1% (inactive) | 109% | -0.456 (inactive) | 4.1e-05 (inactive) | 0.00376 (inactive) | -4.05% (inactive) | -5.22% (inactive) |
| Cc1cc2c(c(=O)o1)C(C13C=CC(CC1)C3)C(C#N)=C(N)O2 (centres undefined) | 326 | 5.3% (inactive) | -3.9% (inactive) | 102% | -56.1% (inactive) | 118% | -0.499 (inactive) | -5.8e-05 (inactive) | 0.0051 (inactive) | 5.92% (inactive) | 13.6% (inactive) |
| CCN(CC(=O)NCc1cccs1)C(=O)c1cc(S(=O)(=O)N2CCOCC2)ccc1C | 591 | -9.6% (inactive) | -22.2% (inactive) | 107% | -82.2% (inactive) | 136% | -0.466 (inactive) | -3.7e-05 (inactive) | 0.00388 (inactive) | 1.74% (inactive) | 27.8% (inactive) |
| Cc1cc(C(=O)Nc2ccc(S(=O)(=O)Nc3onc(C)c3C)cc2)cs1 | 608 | -3% (inactive) | 15.4% (inactive) | 94.1% | -17.7% (inactive) | 105% | -0.361 (inactive) | -5e-05 (inactive) | 0.00493 (inactive) | 5.43% (inactive) | 8.03% (inactive) |
| CCOc1ccccc1N(CC(=O)N1CCCCCC1)S(C)(=O)=O | 358 | -10% (inactive) | -1.2% (inactive) | 117% | -83.5% (inactive) | 117% | -0.447 (inactive) | -1.3e-05 (inactive) | 0.00598 (inactive) | 9.48% (inactive) | 19.4% (inactive) |
| O=C(Cn1cnc2ccccc2c1=O)NCCC(=O)N1CCN(Cc2ccccc2)CC1 | 451 | -3.8% (inactive) | 31.1% (inactive) | 80.5% | -0.7% (inactive) | 112% | -0.416 (inactive) | -9.6e-05 (inactive) | 0.00528 (inactive) | 12.1% (inactive) | 24.7% (inactive) |
| COc1ccc(-c2nnc(SCC(=O)N3CCOCC3)o2)cc1OC | 603 | 19% (inactive) | -39.9% (inactive) | 86.5% | 38.5% (inactive) | 78.3% | -0.54 (inactive) | 1.3e-05 (inactive) | 0.0068 (inactive) | -13.3% (inactive) | 4.93% (inactive) |
| COc1ccc(N2CCN(CCNS(=O)(=O)c3cccc4nsnc34)CC2)cc1 | 353 | -3% (inactive) | 8.4% (inactive) | 106% | -119% (inactive) | 104% | -0.443 (inactive) | 1.8e-05 (inactive) | 0.00512 (inactive) | 11.2% (inactive) | 18% (inactive) |
| COc1ccc(S(=O)(=O)NCc2ccc3c(c2)OCO3)cc1C(=O)O | 379 | -4.7% (inactive) | -1.8% (inactive) | 120% | -41.3% (inactive) | 107% | -0.324 (inactive) | -8.9e-06 (inactive) | 0.00676 (inactive) | 9.22% (inactive) | 20.8% (inactive) |
| CC(C)OC(=O)CSc1nnc(-c2cccnc2)n1Cc1ccccc1 | 706 | -16.4% (inactive) | 8.1% (inactive) | 88.7% | 5.1% (inactive) | 98.8% | -0.356 (inactive) | -4.8e-05 (inactive) | 0.00509 (inactive) | 8.88% (inactive) | 10.9% (inactive) |
| CC1CCCCN1CCNC(=O)C1CCN(S(=O)(=O)c2cccc3cccnc23)CC1 (centres undefined) | 450 | -0.8% (inactive) | 5.9% (inactive) | 72.5% | -54.5% (inactive) | 105% | -0.522 (inactive) | -4e-05 (inactive) | 0.00613 (inactive) | 6.15% (inactive) | 39.6% (inactive) |
| O=C(O)c1cccc(COCC(F)(F)C(F)F)c1 | 714 | -9% (inactive) | 17.2% (inactive) | 101% | -16.8% (inactive) | 102% | -0.497 (inactive) | -4.4e-05 (inactive) | 0.00506 (inactive) | 5.99% (inactive) | 5.49% (inactive) |
| COc1ccc(/C=N/O)cc1COc1ccc(NC(C)=O)cc1 | 667 | 9.6% (inactive) | -10.6% (inactive) | 113% | -30.3% (inactive) | 64.4% | -0.589 (inactive) | -1.6e-05 (inactive) | 0.00667 (inactive) | 6.34% (inactive) | 10.2% (inactive) |
| Cc1cc(C)nc(NS(=O)(=O)c2ccc(NC(=O)Cn3c(=O)oc4ccccc43)cc2)n1 | 490 | 0.5% (inactive) | 26% (inactive) | 63.8% | -31.3% (inactive) | 122% | -0.577 (inactive) | -4.3e-06 (inactive) | 0.00665 (inactive) | 9.3% (inactive) | 25.4% (inactive) |
| CC(=O)c1cc2c(cc1NC(=O)CN1CCN(C(=O)c3ccco3)CC1)OCO2 | 410 | -6.1% (inactive) | 13.3% (inactive) | 44.6% | -58.5% (inactive) | 113% | -0.548 (inactive) | -3.4e-05 (inactive) | 0.00807 (inactive) | 4.38% (inactive) | 25.7% (inactive) |
